Hits are enriched below; roughly 19% of the tested compounds scored in any of these assays.
Marburg entry inh: Marburg virus entry inhibition; hit rate 1.8% among 300,000; Marburg virus pseudotyped entry inhibition, cell reporter; Potency, µM (doses to about 37.8 µM), hits mostly inhibitors; calls by dose curve; tested in HEK293 cells
Cycloheximide cs: affects cycloheximide protein synthesis inhibition readout, counter-screen; hit rate 12% among 300,000; max response, %; cell reporter, cycloheximide protein synthesis inhibition counterscreen; in the data active = max response mostly above about 13%, no sharp cut-off; inactive = mostly below about 14%; also: read at 38.3 µM for the half of the compounds with a filed dose
Pf growth 48h: inhibits P. falciparum growth in the first generation, 48 h. P. falciparum luciferase growth in erythrocytes, 48 h. Potency, µM (titrated, usually from 28.7 µM), usual class: inhibitors. hit rate 5.9% among 310,000. AID 504832
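In quantitative HTS format, infected erythrocytes bearing luciferase-reporter parasites were treated for a single generation at 37 C. Luminescence after adding detection reagent served as the growth measure.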
Shiga inhibitor: Shiga toxin inhibition. Vero cells, Shiga toxin protein synthesis inhibition reporter. inhibition, % at 38.7 µM. hit rate 9.2% among 290,000. AID 2315; in the data active = inhibition mostly above about 28%, no sharp cut-off; inactive = mostly below about 43%
LASV entry inh: inhibitors of Lassa virus binding or cell entry | Lassa virus pseudotype entry inhibition, cell reporter | Potency, µM (series often up to 37.9 µM), hits mostly inhibitors | hit rate 1.2% among 300,000; calls by dose curve; tested in HEK293 cells; also: nearly all actives have a fitted effect of over 50% in size
Pf growth 96h: P. falciparum growth inhibition at 96 hour, primary screen for plastid delayed-death inhibitors; P. falciparum luciferase reporter growth, 96 h; Potency, µM (doses to about 28.7 µM), usual class: inhibitors; hit rate 6.9% among 320,000; AID 504834
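Infected RBCs, 2% Hct / 0.05% parasitemia final; luciferase-reporter P. falciparum; cpd 96 h, 37 C, 5% CO2; luciferase detection reagent; luminescence.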
Hits are given with their value; . = inactive; ? = inconclusive; / = no result given; [ ] = dose if it differs, or a comment. Unless noted, calls follow the shape of the dose curve; as a rule, active = well fitted inhibition curve with a large enough effect; inconclusive = small, poorly fitted or top-dose-only effect, or another doubt; inactive = no such curve, though single readings can be large or run the other way.

SMILES	Marburg entry inh	Cycloheximide cs	Pf growth 48h	Shiga inhibitor	LASV entry inh	Pf growth 96h
CC(SCc1ccccc1)C(=O)Nc1ccc(F)cc1 (centres undefined)	.	.	?	.	.	?
CSc1ccc(CNC(C)C(O)c2ccccc2)cc1 (centres undefined)	?	.	1.9µM	.	.	.
[O-]c1ccccc1-[n+]1c(-c2ccccc2)cc(-c2ccccc2)cc1-c1ccccc1	/	/	1.3µM	/	/	0.33µM
Cc1cccc(NC(=O)CSc2n[nH]c(-c3ccncc3)n2)c1C	.	.	.	.	.	.
CCn1c(SCc2nc3ccccc3[nH]2)nnc1-c1cccs1	?	.	.	.	.	.
CC1=N/C(=C/c2cccnc2)C(=O)O1	?	34	.	.	.	.
CCOc1ccc(C(C(=O)NCC2CCCO2)N(Cc2cccs2)C(=O)c2snc(C(N)=O)c2N)cc1 (centres undefined)	.	.	13µM	.	?	?
Cc1cc(C)cc(NC(=O)[C@H](Cc2c[nH]c3ccccc23)NC(=O)[C@@H]2Cc3ccccc3CN2)c1	/	.	9.3µM	.	/	?
CC(C)C(=O)NC(c1cccs1)c1cc([N+](=O)[O-])c2cccnc2c1O (centres undefined)	?	.	?	.	.	.
O=C(NCc1ccco1)c1ccc(CNc2c(N3CCCCC3)c(=O)c2=O)cc1	.	.	.	.	.	10µM
CCCOc1ccc(CSc2nc3ccccc3[nH]2)cc1	?	49	.	84	.	.
O=C(NC1CCCCC1)N1CCCC(CNS(=O)(=O)Cc2ccccc2)C1 (centres undefined)	.	.	.	.	?	?
COc1ccccc1NC(=O)N(Cc1ccccc1)c1ccccn1	.	.	12µM	32	.	?
Cc1c(C(=O)N(C)C)sc(NC(=O)c2cccc([N+](=O)[O-])c2)c1C#N	.	.	.	.	.	.[5.75 µM]
CSc1nc(N)nc(SCC(=O)Nc2ccc(Cl)cc2)c1C#N	?	20	.	43	?	.
COC(=O)c1sc(-c2ccc(Cl)cc2)cc1N	.	66	.	80	.	.
COC(=O)c1ccc(NC(=O)Cn2cnc3c(nnn3-c3cccc(OC)c3)c2=O)cc1	/	.	.	.	/	.
Cc1cc(C(=O)COc2ccc(F)cc2Br)c(C)n1C1CC1	.	/	?	/	.	10µM
CCOc1ccc(S(=O)(=O)c2cn(C)c3ccccc3c2=O)cc1	.	/	/	/	.	/
COc1ccc(C(C(=O)NC2CCCCC2)N(CC2CCCO2)C(=O)C2COc3ccccc3O2)cc1OC (centres undefined)	.	.	12µM	.	.	.
COc1ccc(N/N=C/c2c(O)n(-c3cccc(C)c3)c(=O)[nH]c2=O)cc1	/	18	.	.	/	.
COc1cccc(NC(=O)C2CCCCC2)c1	.	29	.	44	.	?
Cc1ccc(C)c(N(C(=O)CNC(=O)c2ccco2)C(C(=O)NC2CCCCC2)c2ccncc2)c1 (centres undefined)	.	.	.	.	.	.
O=C(c1ccccc1)c1n[nH]c(-c2ccccc2)cc1=O	.	.	.	.	.	.
CC1CCCN(c2nc(-c3cccnc3)nc3scc(-c4ccccc4)c23)C1 (centres undefined)	.	21	.	51	?	?
SMILES	Marburg entry inh	Cycloheximide cs	Pf growth 48h	Shiga inhibitor	LASV entry inh	Pf growth 96h
COc1ccc2c(c1)OC(C)(C)C(c1ccccc1)C2c1ccc(OCCN2CCCC2)cc1 (centres undefined)	/	/	1.7µM	/	/	3µM
Cc1ccc(CN2C(=NC(=O)CCC(=O)O)SC3CS(=O)(=O)CC32)cc1 (centres undefined)	.	.	.	.	.	.
O=c1c2ccccc2nc(-c2ccco2)n1-c1ccncc1	.	.	.	.	.	?
COc1cccc(/C=N/NC(=O)C(=O)N2CCCCCC2)c1O	?	21	.	.	?	.
COCCCNC(=O)c1c(NC(=O)c2ccco2)n(Cc2ccccc2)c2nc3ccccc3nc12	?	.	?	.	.	/
Cc1ccc(C(=O)Nc2cccc(C(=O)NCc3ccco3)c2)cc1	?	19	.	35	?	.
COc1ccc(CN2CCN(C(=O)CC(C)C)CC2)c2ccccc12	.	.	.	.	.	/
CCCCc1ccc(N/C(N)=N/c2nc(C)cc(C)n2)cc1	?	.	?	.	?	4.1µM
CC1CCCC(NC(=O)CSc2ccc(F)cc2)C1C (centres undefined)	.	.	.	.	?	.
Cc1onc(-c2c(Cl)cccc2Cl)c1NC(=O)NNc1ccccn1	/	29	.	.	/	.
O=C(CSc1nnc(C2CC2)n1-c1ccccc1)N1CCCC1	.	/	/	/	.	/
Cc1ccc(-c2nnc(N(C)C(=O)c3ccccn3)s2)cn1	.	13	.	.	.	?
Cc1cccc(N2CCN(C(=O)Nc3ccc(F)cc3)CC2C)c1 (centres undefined)	.	/	/	/	.	/
CCC1=Nc2cc(C(=O)NCc3ccco3)ccc2Sc2ccc(C)cc21	.	.	1.3µM	.	?	.
O=S(=O)(c1ccccc1)N1N=C(c2ccc(O)cc2)CC1c1ccco1 (centres undefined)	/	.	.	.	/	?
Cc1ncc(N=Nc2ccc(F)cc2)c(-c2ccc(Cl)cc2)n1	.	.	?	.	.	.
COc1ccc(CN2CC(=O)N(c3ccccc3C)C2=S)cc1OC	.	.	9.3µM	.	?	.
O=C(Nc1ccc2c(c1)CCCN2C(=O)c1cccs1)c1cccc(F)c1	?	22	.	47	?	.
CC(NC(=O)[C@H](Cc1c[nH]c2ccccc12)NC(=O)[C@@H]1Cc2ccccc2CN1)c1ccccc1 (some centres undefined)	/	.	?	.	/	?
CCCCCn1c(CNC(=O)CC)nc2ccccc21	/	.	.	.	/	.
COCCCNC(=O)c1c(-c2ccccc2)noc1C	.	.	.	.	.	.
CCCc1cc(=O)[nH]c(SCC(=O)N2N=C(c3ccc(Cl)cc3)CC2c2ccco2)n1 (centres undefined)	?	.	.	.	.	.
C=C(C)CN1CCN(S(=O)(=O)c2ccc(C)c(N(C)S(=O)(=O)c3ccc(C)cc3)c2C)CC1	?	.	10µM	.	?	.
COc1cc(C(=O)NCC2(N(C)C)CCCCC2)ccc1OCc1ccccc1	?	.	?	.	/	9.3µM
CC(=O)C1=C(O)C(=O)N(c2ccc(O)cc2)C1c1cccc(F)c1 (centres undefined)	/	.	.	.	/	?
SMILES	Marburg entry inh	Cycloheximide cs	Pf growth 48h	Shiga inhibitor	LASV entry inh	Pf growth 96h
COC(=O)C1=C(c2ccc3ccccc3c2)C[C@@H]2CC[C@H]1N2C(=O)N1CCOCC1	/	/	.	/	/	?
COC(=O)c1sccc1NC(=S)N1CCCC(C)C1 (centres undefined)	.	.	11.7µM	.	.	?
CCOc1ccc(C(=O)Nc2cccc(NC(=O)c3ccc(Cl)cc3Cl)c2)cc1	/	/	/	/	.	/
O=c1nc(N2CCCCC2)nc(Nc2ccccc2)[nH]1	.	.	/	.	.	.
CC(=O)N(Cc1ccc(F)cc1)C1=C(NCCc2ccccc2)C(=O)c2ccccc2C1=O	?	.	/	.	7.1µM	0.0037µM
COc1ccc(O)c(C(=O)c2cnn(-c3ccccc3)c2)c1	?	29	.	96	.	.

Screening data (PubChem BioAssay)
